# Experimental data: PubChem BioAssay (NCI)
# About 79,000 compounds went through this panel and 15% of them were active in at least one assay; those are over-represented in the sample as a whole. Active and inactive are the calls of the source. No stated cut-off is given here; in the data, active means growth inhibition above about 70%; inactive means the rest.
# Assay: NCI Yeast Anticancer Drug Screen. Data for the mlh1 rad18 strain (AID 175)
# Conditions: S. cerevisiae mlh1 rad18 strain growth inhibition; at 50.0 µM; hits give high values
# In short: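 Vehicle-treated cultures served as the reference for growth inhibition in a yeast strain carrying DNA damage repair alterations exposed to each compound.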
row,SMILES,growth inhibition
1,CCC(c1cccc(O)c1)C(CC)c1cccc(O)c1 (centres undefined),92.8% (active)
2,CCCCCCCCCCCC1C(C#N)C(=O)NC(=O)C1C#N (centres undefined),26% (inactive)
3,O=C(NNC(=O)c1cccc(C(=O)NNC(=O)c2ccc(Cl)c(Cl)c2)n1)c1ccc(Cl)c(Cl)c1,51.4% (inactive)
4,CCOC(=O)CCC(NC(=O)c1ccc(NC(OC)c2nc3cc(C(F)(F)F)ccc3nc2-c2ccccc2)cc1)C(=O)OCC (centres undefined),91.9% (active)
5,CCOC(=O)c1c(C)[nH]c(CO)c1C,65.5% (inactive)
6,S=C(NC(=S)Nc1ccc(Cl)cc1)Nc1ccc(Cl)cc1,78.7% (active)
7,O=S(=O)(c1ccc(OCC(O)COc2ccc(S(=O)(=O)c3ccc(OCC4CO4)cc3)cc2)cc1)c1ccc(OCC2CO2)cc1 (centres undefined),78.1% (active)
8,C=C(C)C(=O)OC1CC2=CC(CC3(C)OC3C3OC(=O)C(=C)C13)OC2=O (centres undefined),50.5% (inactive)
9,c1ccc2c(c1)C[n+]1ccc3ccccc3c1-c1c3ccccc3cc[n+]1C2,65.8% (inactive)
10,CCN(CC)CCOC(=O)Cc1cccc2c(=O)cc(-c3cccs3)oc12,-36% (inactive)
11,C=C1C(=O)OC2C/C(C)=C/CC/C(C)=C/CCC3(COC(C)=O)OC3CC12 (centres undefined),92.8% (active)
12,CN1C=CC(C(O)(c2ccccc2)c2ccccc2)CC1 (centres undefined),22.8% (inactive)
13,OCc1cccc2c1Oc1ccccc1S2,2.9% (inactive)
14,COC(=O)c1[nH]c(=O)c(C#N)c(C(=O)OC)c1C(=O)c1ccc(Cl)c(Cl)c1,93.9% (active)
